# Screen size: about 310,000 compounds; about 14,000 (4.5%) showed an effect of 50% or more. The effect is printed as a negative number. Many of the other results were omitted from the sample, so strong results are more common in it than they were.
# Target: human ether-à-go-go-related gene (hERG) potassium channel (human, UniProt Q12809)
# Assay: primary screen, population patch clamp on CHO cells stably expressing hERG; higher = less effect of the substance
# 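Also: peak tail current of the secondary pulse compared with the same well before compound.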
# human ether-à-go-go-related gene (hERG) potassium channel, sequence (Q12809 whole entry, looked up): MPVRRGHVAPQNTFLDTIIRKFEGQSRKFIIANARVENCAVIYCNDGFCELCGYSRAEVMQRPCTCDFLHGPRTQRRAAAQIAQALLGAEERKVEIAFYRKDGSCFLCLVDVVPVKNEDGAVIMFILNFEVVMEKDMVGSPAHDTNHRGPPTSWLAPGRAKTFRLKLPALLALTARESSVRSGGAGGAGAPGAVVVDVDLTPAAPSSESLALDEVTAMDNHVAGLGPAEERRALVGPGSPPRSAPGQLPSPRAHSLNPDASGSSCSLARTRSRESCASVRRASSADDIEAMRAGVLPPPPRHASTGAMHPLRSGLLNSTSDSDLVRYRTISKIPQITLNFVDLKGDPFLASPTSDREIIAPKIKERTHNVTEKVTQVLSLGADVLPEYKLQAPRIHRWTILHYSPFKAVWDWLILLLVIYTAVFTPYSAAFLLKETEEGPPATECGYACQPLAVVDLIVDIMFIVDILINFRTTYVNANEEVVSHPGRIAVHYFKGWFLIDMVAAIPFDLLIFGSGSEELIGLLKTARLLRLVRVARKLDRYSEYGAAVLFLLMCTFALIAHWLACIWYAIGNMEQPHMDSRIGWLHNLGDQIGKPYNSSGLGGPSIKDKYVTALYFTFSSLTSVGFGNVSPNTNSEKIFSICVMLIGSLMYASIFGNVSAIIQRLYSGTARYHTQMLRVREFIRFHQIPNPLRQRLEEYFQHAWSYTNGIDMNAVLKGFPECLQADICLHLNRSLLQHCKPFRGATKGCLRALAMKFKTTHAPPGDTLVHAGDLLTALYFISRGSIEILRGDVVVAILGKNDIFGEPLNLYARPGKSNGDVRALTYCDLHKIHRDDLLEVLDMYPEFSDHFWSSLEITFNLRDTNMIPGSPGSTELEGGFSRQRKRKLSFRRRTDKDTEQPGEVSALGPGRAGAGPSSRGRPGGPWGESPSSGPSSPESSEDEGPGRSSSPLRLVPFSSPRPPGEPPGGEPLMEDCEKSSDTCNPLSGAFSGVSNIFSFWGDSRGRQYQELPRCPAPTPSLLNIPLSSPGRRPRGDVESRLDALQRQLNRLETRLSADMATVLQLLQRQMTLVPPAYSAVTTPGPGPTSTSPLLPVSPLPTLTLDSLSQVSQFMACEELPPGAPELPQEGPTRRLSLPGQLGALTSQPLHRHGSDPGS
row,Structure (SMILES),"hERG current change (%, negative = inhibition) at 10uM"
1,CCn1nccc1C(=O)Nc1nc2ccccc2n1CCN1CCCCC1,-39.8%
2,CO/N=C/C=C1/N(C)c2ccccc2C1(C)C,19.8%
3,Cc1ccc(N(CC(=O)N/N=C/c2cccnc2)S(=O)(=O)c2ccccc2)cc1,-52%
4,COc1cc(C(CC(=O)N2CCCC2)c2c(OC)cc(OC)c3c(-c4ccccc4)cc(=O)oc23)cc(OC)c1OC (centres unmarked),-10.5%
5,COc1ccc(NC(=O)CCCn2c(=O)c3sccc3n(Cc3ccc(C)cc3)c2=O)cc1,-5.72%
6,CCC(=O)NC1CC2CCCC(C1)N2Cc1ccc(C)cc1 (centres unmarked),-37.4%
7,O=C(/C=C/c1ccccc1)N1CCN(c2c(Cl)cccc2[N+](=O)[O-])CC1,-20.8%
8,CC(C)CCNC(=O)CCCc1ccccc1,14.5%
9,Cc1sc2ncnc(N3CCC(C(=O)NNC(=O)COc4cccc(C(F)(F)F)c4)CC3)c2c1C,-40%
10,Cc1ccc(-c2cc(C(=O)NCCc3ccccn3)c3ccccc3n2)c(C)c1,-51.1%
11,CN(CC(=O)Nc1cccc(F)c1)C(=O)c1ccc(NC2CC2)c([N+](=O)[O-])c1,-68.5%
12,Cc1cccc(-c2nnc(SCC3CNC(=O)O3)n2-c2ccc(Cl)cc2)c1 (centres unmarked),-40.3%
13,COc1ccc(CNC(=O)C[C@H]2C(=O)N(c3ccccc3)C[C@@H]2Cc2ccccc2)cc1,-49.4%
14,COC(=O)C1=C(C)N(CCCC(=O)O)C(=O)NC1c1cccc2ccccc12 (centres unmarked),5.92%
15,CC(=O)c1ccc2c(c1)OCO2,16.1%
16,CC(=O)N1CCN(C(=O)c2ccc3c(c2)OCCO3)CC1,10.9%
17,Cc1ccc(CC2C(=O)N(c3cc(Cl)ccn3)C(=O)C2C)cc1 (centres unmarked),-9.63%
18,Cc1ccc(C(=O)NCN2CCN(c3ccc(F)cc3)CC2)cc1,-28.9%
19,O=C(CCN1CCOCC1)N1CCCC(Nc2ccc(F)cc2)C1 (centres unmarked),13.7%
20,CCOc1ccccc1N1CCN(C(=O)c2cc3cc(OC)ccc3[nH]2)CC1,-3.66%
21,COc1ccc(Nc2nc(N)nc(CN3CCc4ccccc4C3)n2)cc1,-56.4%
22,O=C(O)c1cccnc1SCC(=O)N1CCCc2ccccc21,14.6%
23,COC(CNC(=O)c1ccc2c(c1)ncn2C1CCCCCC1)OC,4.09%
24,COc1ccc(C)cc1C(=O)CCC(=O)NCCc1ccc(S(N)(=O)=O)cc1,19.6%

row,Structure (SMILES),"hERG current change (%, negative = inhibition) at 10uM"
1,CCOc1ccc(CNC(=O)CCC(=O)N2Cc3ccccc3Oc3ncccc32)cc1,-51.1%
2,COc1ccc(NC(=O)CC(c2ccc(F)cc2)c2ccc(OC(C)C)cc2)cc1 (centres unmarked),3.91%
3,CCOC(=O)C1CCN(CCC(=O)Nc2ccc(Cl)cc2)CC1,-62.4%
4,CCN1CCN(c2ccc(S(=O)(=O)N3CCCCC3)cc2NC(=O)/C=C/c2ccc(OC(F)F)cc2)CC1,-50.2%
5,CC(=O)Nc1nonc1-c1nc2ccccc2n1Cc1ccccc1,13.2%
6,CC(=O)c1ccc(OCC(O)CN2CCC(C)CC2)cc1.Cl (centres unmarked),-31.6%
7,O=C(N/N=C/c1c(Cl)cccc1Cl)c1cccc(F)c1,3.24%
8,Cc1cccc(-c2n[nH]c(=S)n2/N=C/c2ccco2)c1,2.87%
9,CCOC(=O)c1c(CN2CCN(CCO)CC2)n(-c2ccccc2)c2cc(Br)c(O)cc12,-68.2%
10,Cc1sc2ncnc(N3CCC(C(=O)Nc4ccc(Cl)cc4Cl)CC3)c2c1C,-7.65%
11,CCc1ccc(CCOc2ccc(CC3SC(=O)NC3=O)cc2)nc1.Cl (centres unmarked),4.26%
12,COC(=O)c1ccc(-c2nc(CN3CCC(C(=O)N4CCOCC4)CC3)c(C)o2)cc1,-7.65%
13,CCOc1cc(C2Nc3ccccc3C(=O)N2c2ccccc2OC)ccc1O (centres unmarked),1.46%
14,CCSC(=O)NC12CC3CC(CC(C3)C1)C2,6.27%
15,CSc1ccc(NC(=O)NCCCN2CCN(c3ccccc3F)CC2)cc1,-55.1%
16,O=C(c1ccc(Cl)c(S(=O)(=O)NCc2ccco2)c1)N1CCN(c2ccc(F)cc2)CC1,-70.3%
17,CCOCCCNC(=O)c1cc2c(=O)n3ccccc3nc2s1,-7.05%
18,Cc1ccc(C(=O)N2CCN(c3ccccn3)CC2)cc1,-14.3%
19,O=C(CNC(=O)c1ccccc1F)OCc1csc(-c2ccccc2)n1,14.6%
20,O=C(C[n+]1cc(-c2ccccc2)n2c1CCCCC2)c1ccc(Cl)cc1.[Br-],-23.4%
21,CC1(C)SC2c3ccccc3C(=O)N2[C@@H]1C(=O)NC1CC1 (some centres unmarked),9.97%
22,COC(=O)c1ccc2c(=O)n(CC3CCCO3)c(SCC(=O)Nc3ccccc3OC)nc2c1 (centres unmarked),-4.41%
23,O=C(CSc1nc2[nH]ncc2c(=O)n1-c1ccc(Cl)c(Cl)c1)NCc1ccccc1Cl,-11.4%

# From PMC4336329 (PLoS ONE, 2015)
